± gives the standard deviation of the averaged measurements.
tested on: Serratia marcescens K904 PosmB-luxCDABE reporter (pMQ747); assay: PosmB-lux reporter fold induction (RLU/OD600 relative to no-compound control), highest over Biolog concentrations; higher = stronger Rcs reporter activation; settings: wild type K904; 4 h
Procedure: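 Serratia marcescens K904 (wild type) or its isogenic ΔrcsB mutant, carrying the Rcs-dependent PosmB-luxCDABE reporter plasmid pMQ747, was grown in LB at OD600 0.1 in Biolog Phenotype MicroArray plates PM11-20 for 4 h at 30-32°C. Each compound is present at 3-4 proprietary concentrations (not stated); per the Fig. S1 legend the value given is the highest fold over those wells. Three independent trials.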

Row | Compound | PosmB-lux reporter fold induction
1 | O=c1c(O)c(-c2cc(O)c(O)c(O)c2)oc2cc(O)cc(O)c12 [myricetin] (Biolog plate: PM18, well positions: G9-12) | 1.05 ± 0.13
2 | CC(=O)O[C@H]1C[C@@]2(C)[C@@H](C[C@@H](O)[C@H]3[C@@]4(C)CC[C@@H](O)[C@@H](C)[C@@H]4CC[C@@]32C)/C1=C(\CCC=C(C)C)C(=O)O [Fusidic acid] (Biolog plate: PM15, well positions: C5-8) | 1.01 ± 0.48
3 | CC1(C)S[C@@H]2[C@H](NC(=O)Cc3ccccc3)C(=O)N2[C@H]1C(=O)O [Penicillin G] (Biolog plate: PM12, well positions: A2-4) | 1.66 ± 0.23
4 | O=c1ccc2ccccc2o1 [coumarin] (Biolog plate: PM19, well positions: A9-12) | 1.03 ± 0.14
5 | CO[C@@]1(NC(=O)Cc2cccs2)C(=O)N2C(C(=O)O)=C(COC(N)=O)CS[C@@H]21 [Cefoxitin] (Biolog plate: PM14, well positions: E1-4) | 4.05 ± 0.85
6 | Cc1nnc(SCC2=C(C(=O)O)N3C(=O)[C@@H](NC(=O)Cn4cnnn4)[C@H]3SC2)s1 [Cefazolin] (Biolog plate: PM11, well positions: E1-4) | 1.18 ± 0.073
7 | C/C=C/C=C/C(=O)O [sorbic acid] (Biolog plate: PM16, well positions: H9-12) | 2.12 ± 0.59
8 | O=C1OC(CN2CCOCC2)CN1/N=C/c1ccc([N+](=O)[O-])o1 (stereo not given) [Furaltadone] (Biolog plate: PM14, well positions: A5-8) | 1.52 ± 0.2
9 | CCN1CCN(C(=O)N[C@@H](C(=O)N[C@@H]2C(=O)N3C(C(=O)O)=C(CSc4nnnn4C)CS[C@H]23)c2ccc(O)cc2)C(=O)C1=O [cefoperazone] (Biolog plate: PM17, well positions: G9-12) | 2.11 ± 0.69
10 | NC[C@@H]1O[C@H](O[C@H]2[C@@H](O)[C@H](O[C@@H]3[C@@H](O)[C@H](N)C[C@H](N)[C@H]3O[C@H]3O[C@H](CO)[C@@H](O)[C@H](O)[C@H]3N)O[C@@H]2CO)[C@H](N)[C@@H](O)[C@@H]1O [Paromomycin] (Biolog plate: PM12, well positions: C1-4) | 1.63 ± 0.1
11 | [Na+].[O]=[V](=[O])[O-] [Sodium metavanadate] (Biolog plate: PM14, well positions: F9-12) | 3.94 ± 1.2
12 | CC[C@H]1OC(=O)C[C@@H](O)[C@H](C)[C@@H](O[C@@H]2O[C@H](C)[C@@H](O[C@H]3C[C@@](C)(O)[C@@H](O)[C@H](C)O3)[C@H](N(C)C)[C@H]2O)[C@@H](CC=O)C[C@@H](C)C(=O)/C=C/C(C)=C/[C@@H]1CO[C@@H]1O[C@H](C)[C@@H](O)[C@@H](OC)[C@H]1OC [Tylosin] (Biolog plate: PM13, well positions: H9-12) | 1.21 ± 0.18
13 | C[C@H]1c2cccc(O)c2C(=O)C2=C(O)[C@]3(O)C(=O)C(C(N)=O)=C(O)[C@@H](N(C)C)[C@@H]3[C@@H](O)[C@@H]21 [Doxycycline] (Biolog plate: PM13, well positions: C5-8) | 1.48 ± 0.11
14 | O=C1CN(/N=C/c2ccc([N+](=O)[O-])o2)C(=O)N1 [Nitrofurantoin] (Biolog plate: PM14, well positions: E5-8) | 2.33 ± 0.28
15 | CCN1CCN(C(=O)N[C@@H](C(=O)N[C@@H]2C(=O)N3[C@@H]2SC(C)(C)[C@@H]3C(=O)O)c2ccccc2)C(=O)C1=O [Piperacillin] (Biolog plate: PM14, well positions: F5-8) | 3.19 ± 1.8
16 | C[C@H]1O[C@@H](n2cc(F)c(=O)[nH]c2=O)[C@H](O)[C@@H]1O [5-fluoro-5'-deoxyuridine] (Biolog plate: PM18, well positions: H1-4) | 1.12 ± 0.19
17 | Nc1ccc2cc3ccc(N)cc3nc2c1 [proflavine] (Biolog plate: PM20, well positions: D1-4) | 1.15 ± 0.24
18 | C[C@@H]1O[C@@H]1P(=O)(O)O [Phosphomycin] (Biolog plate: PM16, well positions: A5-8) | 0.962 ± 0.25
19 | CN[C@@H]1[C@@H](O[C@H]2O[C@H](CO)[C@@H](N)[C@H](O)[C@H]2O)OC2C[C@@H](N)[C@@H](O[C@H]3[C@H](O)[C@@H](O)[C@H](N)C[C@@H]3N)OC2[C@@H]1O (stereo not given in full) [apramycin] (Biolog plate: PM20, well positions: A5-8) | 1.85 ± 0.71
20 | CC1=CC(=O)c2ccccc2C1=O [Menadione] (Biolog plate: PM15, well positions: G9-12) | 3.74 ± 0.73

Row | Compound | PosmB-lux reporter fold induction
21 | CCS(=O)(=O)CCn1c([N+](=O)[O-])cnc1C [tinidazole] (Biolog plate: PM18, well positions: F5-8) | 1.53 ± 0.081
22 | CN[C@@H]1[C@@H](O)[C@@H](O[C@@H]2[C@@H](O)[C@H](O[C@H]3OC(CN)=CC[C@H]3N)[C@@H](N)C[C@H]2N)OC[C@]1(C)O [Sisomicin] (Biolog plate: PM12, well positions: D1-4) | 1.55 ± 0.14
23 | [Cl][Fe]([Cl])[Cl] [ferric chloride] (Biolog plate: PM16, well positions: G5-8) | 0.898 ± 0.3
24 | O=C(OC[C@H]1O[C@@H](OC(=O)c2cc(O)c(O)c(OC(=O)c3cc(O)c(O)c(O)c3)c2)[C@H](OC(=O)c2cc(O)c(O)c(OC(=O)c3cc(O)c(O)c(O)c3)c2)[C@@H](OC(=O)c2cc(O)c(O)c(OC(=O)c3cc(O)c(O)c(O)c3)c2)[C@@H]1OC(=O)c1cc(O)c(O)c(OC(=O)c2cc(O)c(O)c(O)c2)c1)c1cc(O)c(O)c(OC(=O)c2cc(O)c(O)c(O)c2)c1 [tannic acid] (Biolog plate: PM17, well positions: F9-12) | 1.5 ± 0.49
25 | Cn1nnnc1SCC1=C(C(=O)O)N2C(=O)[C@@H](NC(=O)[C@H](OC=O)c3ccccc3)[C@H]2SC1 [cefamandole nafate] (Biolog plate: PM17, well positions: G5-8) | 1.96 ± 0.53
26 | Cc1cc(O)cc(C)c1Cl [chloroxylenol] (Biolog plate: PM16, well positions: H5-8) | 2.08 ± 0.6
27 | CC1(C)S[C@@H]2[C@H](NC(=O)C(C(=O)O)c3ccccc3)C(=O)N2[C@H]1C(=O)O (stereo not given in full) [Carbenicillin] (Biolog plate: PM14, well positions: G5-8) | 42 ± 28
28 | Nc1ncn([C@@H]2O[C@H](CO)[C@@H](O)[C@H]2O)c(=O)n1 [5-azacytidine] (Biolog plate: PM16, well positions: E5-8) | 1.15 ± 0.41
29 | CN(C)[C@@H]1C(O)=C(C(N)=O)C(=O)[C@@]2(O)C(O)=C3C(=O)c4c(O)cccc4[C@@](C)(O)[C@H]3C[C@@H]12 [Tetracycline] (Biolog plate: PM12, well positions: A5-8) | 1.53 ± 0.2
30 | c1ccc(-c2nn(-c3ccccc3)[n+](-c3cccc4ccccc34)n2)cc1 [tetrazolium violet] (Biolog plate: PM20, well positions: B9-12) | 0.453 ± 0.17
31 | Cc1ccc2c(Cl)cc(Cl)c(O)c2n1 [5,7-Dichloro-8-hydroxy-quinaldine] (Biolog plate: PM15, well positions: B9-12) | 2.01 ± 0.87
32 | CN(C)CCCN1c2ccccc2Sc2ccc(Cl)cc21 [chlorpromazine] (Biolog plate: PM17, well positions: D9-12) | 2 ± 0.77
33 | CSCCC(N)C(=O)NO (racemic) [DL-methionine hydroxamate] (Biolog plate: PM17, well positions: F5-8) | 1.74 ± 0.48
34 | CN(C)c1ccc(C(=C2C=CC(=[N+](C)C)C=C2)c2ccc(N(C)C)cc2)cc1 [crystal violet] (Biolog plate: PM20, well positions: E1-4) | 0.912 ± 0.13
35 | N=C(NCCCCCCNC(=N)NC(=N)Nc1ccc(Cl)cc1)NC(=N)Nc1ccc(Cl)cc1 [chlorhexidine] (Biolog plate: PM19, well positions: C1-4) | 1.21 ± 0.081
36 | OCC(O)CS (stereo not given) [thioglycerol] (Biolog plate: PM19, well positions: H5-8) | 1.22 ± 0.31
37 | CC(CN1c2ccccc2Sc2ccccc21)N(C)C (stereo not given) [Promethazine] (Biolog plate: PM14, well positions: H5-8) | 4.68 ± 1.8
38 | CN[C@H](CC(C)C)C(=O)N[C@H]1C(=O)N[C@@H](CC(N)=O)C(=O)N[C@H]2C(=O)N[C@H]3C(=O)N[C@H](C(=O)N[C@H](C(=O)O)c4cc(O)cc(O)c4-c4cc3ccc4O)[C@H](O)c3ccc(c(Cl)c3)Oc3cc2cc(c3O[C@@H]2O[C@H](CO)[C@@H](O)[C@H](O)[C@H]2O[C@H]2C[C@](C)(N)[C@H](O)[C@H](C)O2)Oc2ccc(cc2Cl)[C@H]1O [Vancomycin] (Biolog plate: PM12, well positions: C5-8) | 5.39 ± 2
39 | CO[C@@]1(NC(=O)CSCC#N)C(=O)N2C(C(=O)O)=C(CSc3nnnn3C)CS[C@@H]21 [Cefmetazole] (Biolog plate: PM15, well positions: A9-12) | 1.21 ± 0.23
40 | CC(C)(C)CC(C)(C)c1ccc(OCCOCC[N+](C)(C)Cc2ccccc2)cc1 [Benzethonium chloride] (Biolog plate: PM12, well positions: E9-12) | 2.27 ± 0.38

From the supplement of paper PMC9942566
